This is an account of results in PubChem BioAssay AID587 (National Center for Advancing Translational Sciences (NCATS), 2007).

Screen size: about 59,000 compounds; about 35 (0.06%) were called active. Not shown: some 19% with an inconclusive outcome. Rule as the data show it: active = max dye-equivalent concentration above about 10 nM; inconclusive = between about 1.1 nM and that limit; inactive = weaker than that. Many of the other results were omitted from the sample, so actives are more common in it than they were.

The nature of this test: qHTS Assay for Spectroscopic Profiling in Texas Red Spectral Region. To be noted: Compound fluorescence, Texas Red channel, 547/618 nm; hits give high values. The text has this:
NIH Molecular Libraries Screening Centers Network [MLSCN] NIH Chemical Genomics Center [NCGC] […] Occasionally, the artifactual effect may originate from the compound#s own spectral or other biophysical properties which generally tend to track its assay concentration. Pre-screening/profiling the library with respect to the compounds# spectral properties should help one exclude false positives early on. While the most informative fluorescent profiling data set is obtained by performing a full excitation and emission scan of each well by using a monochromator-based plate reader, such an approach is practical only on a very limited scale as scanning each well requires long time. An alternative approach, applied here, is to perform plate reader scans using selected excitation and emission wavelength pairs to generate a multidimensional relational database that correlates compound concentration and the respective relative fluorescence intensity at a given wavelength set. A standard curve of Texas Red (TR) present on each plate as six-point concentration series, was used to compute a normalized fluorescence response, termed dye-equivalent concentration, for each compound at each concentration.
NCGC Assay Protocol Summary: Buffer: 100 mM Tris buffer, pH 8.0 Dye standard plate: The wells in columns 1 through 4 of a Kalypsys polypropylene 1536-well compound plate were filled with standard solutions of fluorophore corresponding to the spectral region of interest. Solutions of TR were placed in the following wells: U1, V1: 3 mM, U2, V2: 300 uM, U3, V3: 30 uM, U4, V4: zero (DMSO), W1, X1: 3 uM, W2, X2: 900 nM, W3, X3: 300 nM, W4, X4: zero (DMSO). Assay Steps: Six uL of buffer were dispensed to 1536-well Greiner black plates. Compounds and dye standards (23 nL) were transferred via Kalypsys PinTool. The plates were incubated for 15 min at room temperature, and then read on ViewLux (Perkin-Elmer) High-throughput CCD imager using 547 nm and 618 nm excitation and emission filter set. Keywords: NIH Roadmap, MLSCN, MLI, MLSMR, qHTS, NCGC, Texas Red, Fluorescent Profiling.
On to `O=C(Cn1nnc(-c2ccccc2)n1)NCc1ccccc1`, for which the max dye-equivalent concentration entry was “inactive”.
The value for `CCN(CC(=O)NC(C)C)C(=O)CCNC(=O)c1ccc(Cl)cc1` was “inactive”; that for `CN(c1ccc(C(=O)NCCC2=CCCCC2)cc1)S(C)(=O)=O` was “inactive”.
Turning to `O=c1c(-c2ccc(F)c(F)c2)nc2cncnc2n1-c1ccccc1`, the max dye-equivalent concentration entry is “inactive”.
With `Cc1cc(C(F)(F)F)n2ncc(-c3ccccc3)c2n1`, the max dye-equivalent concentration result was “inactive”.
To `CN(C)c1cc(N)c2ccccc2n1` (tested in a mixture with another compound) belongs “inactive”.
The value for `COCCn1c(=O)c(-c2cc(F)cc(F)c2)nc2cnc(N3CCNCC3)nc21` was “inactive”; that for `CCOC(=O)c1cnc2sccn2c1=O` was “inactive”.
Consider `CCC(c1nnnn1C1CCCC1)N1CCN(C(=O)c2ccco2)CC1` (stereo unspecified), for which the max dye-equivalent concentration entry is “inactive”.
With `O=C(O)[C@@H](S)[C@H](S)C(=O)O`, the max dye-equivalent concentration result is “inactive”.
The value for `N#Cc1cccc(-c2nc3cnc(N4CCNCC4)nc3n(C3CC3)c2=O)c1` was “inactive”; that for `Cc1cc(NC(=O)Cn2nc(C(F)(F)F)c3c2CCCC3)no1` was “inactive”; that for `CN(c1ccccc1)c1ccc(/C=c2\s/c(=C(/C#N)C(=O)C(C)(C)C)n(Cc3ccco3)c2=O)cc1` was 54 nM (active).
As for `CC(C)C(C(=O)NC1CCCCC1)N(CC1CCCO1)C(=O)CNS(=O)(=O)c1ccc(F)cc1` (stereo unspecified), the max dye-equivalent concentration entry is “inactive”.
Turning to `CN1CCc2c(sc3c2c(NCc2ccco2)nc2nnnn23)C1`, the max dye-equivalent concentration entry was “inactive”.
Take `CC(C)c1ccc(NC(=O)NC2CCCCC2)cc1`: the max dye-equivalent concentration entry is “inactive”.
To `CCOC(=O)N1CCC(Nc2c(NCCCN3CCN(c4ccc(OC)cc4)CC3)c(=O)c2=O)CC1` belongs “inactive”.
Turning to `O=c1c(CCc2ccccc2)nc2cnc(N3CCNCC3)nc2n1Cc1cccs1`, the max dye-equivalent concentration entry was “inactive”.
To `CC(CCc1ccccc1)NC(=O)c1ccc(Br)o1` (stereo unspecified) belongs “inactive”.
`CCC[C@H]1C(=O)N2C(N(C)C)=Nc3ccc(C)cc3N2C1=O`: the max dye-equivalent concentration entry was “inactive”.
In the case of `Cc1cnc(NC(=O)CSc2nnc(-c3ccc(Cl)cc3Cl)n2N)s1`, the max dye-equivalent concentration entry is “inactive”.
To `Cn1cccc1C(=O)NC(=O)COC(=O)Cc1coc2ccc3ccccc3c12` belongs “inactive”; to `CCCCCC(=O)Nc1ccc2oc(-c3ccncc3)nc2c1`, “inactive”.
Regarding `Cc1nc2nc(COc3ccccc3)[nH]n2c(=O)c1C`, the max dye-equivalent concentration result was “inactive”.
The value for `COc1ccc(C)cc1NC(=O)CSc1nc(SC)ns1` was “inactive”; that for `Cc1ccc(C(=O)Nc2nnc(-c3cccs3)s2)cc1C` was “inactive”; that for `Cc1cnc(CNc2cc(-c3c(C)noc3C)ncn2)cn1` was “inactive”.
The value for `Cc1ccc2nc(-c3ccc(SCC(=O)Nc4cc(C)on4)nc3)[nH]c2c1` was “inactive”; that for `CC(C)OC(=O)C(C#N)c1nc2ccccc2nc1N1CCN(Cc2ccc3c(c2)OCO3)CC1` (stereo unspecified) was “inactive”; that for `CC(C)C(=O)Nc1cccc(C(=O)Nc2ccc3c(c2)OCO3)c1` was “inactive”.
For `O=C1CSC(c2cccc(F)c2)N1c1ccccc1F` (stereo unspecified), the max dye-equivalent concentration result was “inactive”.
To `O=C1CC2(CCCCC2)Oc2ccc(OCC(=O)N3CCOCC3)cc21` belongs “inactive”; to `N#Cc1ccc(OCCN2C(=O)NC3(CCSC3)C2=O)cc1` (stereo unspecified), “inactive”; to `COc1ncc2nc(-c3ccc(Cl)cc3)c(=O)n(C)c2n1`, “inactive”.
To `CO[C@@H]1/C=C\O[C@]2(C)Oc3c(C)c(O)c4c(O)c(c(CN(C)C)c(O)c4c3C2=O)NC(=O)/C(C)=C\C=C[C@@H](C)[C@@H](O)[C@H](C)[C@@H](O)[C@H](C)[C@H](OC(C)=O)[C@@H]1C` belongs “inactive”; to `CN1CCN(S(=O)(=O)c2ccc(NC(=O)C3CCCO3)cc2)CC1` (stereo unspecified), “inactive”; to `CCOc1ccc(C2C(C(=O)O)c3ccccc3C(=O)N2CCN2CCOCC2)cc1` (stereo unspecified), “inactive”.
In the case of `COc1cccc(-c2cc(NCCc3c[nH]c4ccc(OC)cc34)ncn2)c1`, the max dye-equivalent concentration entry was “inactive”.
For `CSc1ccc(-c2c(C#N)c(N)nc3c2c(C)nn3-c2ccccc2)cc1`, the max dye-equivalent concentration result is “inactive”.
On to `CN(C)c1ccc(-c2nc(NCCN3CCOCC3)c3ccccc3n2)cc1`, for which the max dye-equivalent concentration entry was “inactive”.
To `COCCNC(=O)C(c1ccc(C)o1)N(Cc1cccs1)C(=O)c1snc(C(N)=O)c1N` (stereo unspecified) belongs “inactive”; to `CCOCC(=O)Nc1cc(OC)c(Cl)cc1OC`, “inactive”.
The value for `Cc1nc2cnc(N3CCN(C)CC3)nc2n(CCC#N)c1=O` was “inactive”.
As for `COc1ccc(C(C(O)C(=O)c2c[nH]c3ccccc23)N2CCN(c3ccccc3)CC2)cc1` (stereo unspecified), the max dye-equivalent concentration result was “inactive”.
For the molecule `CCc1ccc2oc(=O)cc(CN3CCCCC3C)c2c1` (stereo unspecified), the max dye-equivalent concentration result was “inactive”.
Turning to `CN(Cc1ccco1)c1ncncc1-c1ccoc1`, the max dye-equivalent concentration entry is “inactive”.
To `Cc1nc(NCc2ccccc2)c(C(N)=O)c2c1COC(C)(C)C2` belongs “inactive”.
The value for `CS(=O)(=O)N(CC(=O)NCc1ccco1)c1ccc2c(c1)OCO2` was “inactive”; that for `Fc1cnc(N2CCOCC2)nc1NCc1ccccc1` was “inactive”; that for `CC[C@]1(C)CC(=O)NC1=O` was “inactive”.
For the molecule `COc1ccc2nccc(C(=O)O)c2c1`, the max dye-equivalent concentration entry was “inactive”.
Regarding `Cn1cc(-c2nc3cnc(N4CCNCC4)nc3n(CCc3ccccc3)c2=O)c2ccccc21`, the max dye-equivalent concentration entry is “inactive”.
To `COc1ccc(NS(=O)(=O)c2ccc(NC(=O)C(C)(C(F)(F)F)C(F)(F)F)cc2)nn1` belongs “inactive”; to `Cc1cc(N2CCCC2)n2nc(C)c(-c3ccccc3)c2n1`, “inactive”.
The value for `Cn1c(=O)c2c(n(Cc3ccccc3)c1=O)NC(=O)C2CC(=O)N1CCc2ccccc2C1` (stereo unspecified) was “inactive”; that for `O=C(O)COc1c(Cl)cc(Cl)c2cccnc12` was “inactive”.
